The target in assay [1] is Rap guanine nucleotide exchange factor 3 (Homo sapiens) (UniProt O95398). The experiment in a line: Confirmatory qHTS for antagonist of cAMP-regulated guanine nucleotide exchange factor 3 (EPAC1) (AID 1645880). Also: nearly all actives have a fitted effect of over 55% in size. Also: potency is read from the fitted curve at half-maximal effect. A digest of the protocol:
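Released BODIPY-GDP fluoresces less than Rap1-bound BODIPY-GDP; the signal is followed at 480/540 nm at 5-min intervals over 30 min, after 5 min at room temperature. Reactions contain 100 nM EPAC1, 250 nM RAP1B-BODIPY-GDP and 50 uM GDP; results are normalized to ATA and DMSO.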
On the technique in general: Quantitative high-throughput screening tests each substance at several concentrations.

The target is the same in assay [2]. The experiment in a line: Confirmatory qHTS for agonist of cAMP-regulated guanine nucleotide exchange factor 3 (EPAC1) (AID 1645881).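 Also: EPAC1 catalysed release of BODIPY-GDP from Rap1B seen as fluorescence loss; 100% = effect of cAMP agonist control; nearly all actives have a fitted effect of over 75% in size.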
Assay [3] concerns the target Rap guanine nucleotide exchange factor 4 (Homo sapiens) (UniProt Q8WZA2). Briefly: Confirmatory qHTS for agonist of cAMP-regulated guanine nucleotide exchange factor 4 (EPAC2) (AID 1645884).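 Also: nucleotide exchange releases bodipy-GDP from Rap1 and this lowers its fluorescence; % is scaled to controls: 0 for no effect and ±100 for the full control effect; nearly all actives have a fitted effect of over 65% in size.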

Records with an inconclusive call do not appear. Values without a mark were called inactive. Activity calls are given as the source filed them. Calls follow the shape of the dose curve; as a rule, active = well fitted curve in the direction sought with a large enough effect; inconclusive = small, poorly fitted or top-dose-only effect, or another doubt; inactive = no such curve, though single readings can be large; an effect the other way counts as inactive or inconclusive.

Rap guanine nucleotide exchange factor 4 (Homo sapiens), sequence (Q8WZA2 whole entry, looked up): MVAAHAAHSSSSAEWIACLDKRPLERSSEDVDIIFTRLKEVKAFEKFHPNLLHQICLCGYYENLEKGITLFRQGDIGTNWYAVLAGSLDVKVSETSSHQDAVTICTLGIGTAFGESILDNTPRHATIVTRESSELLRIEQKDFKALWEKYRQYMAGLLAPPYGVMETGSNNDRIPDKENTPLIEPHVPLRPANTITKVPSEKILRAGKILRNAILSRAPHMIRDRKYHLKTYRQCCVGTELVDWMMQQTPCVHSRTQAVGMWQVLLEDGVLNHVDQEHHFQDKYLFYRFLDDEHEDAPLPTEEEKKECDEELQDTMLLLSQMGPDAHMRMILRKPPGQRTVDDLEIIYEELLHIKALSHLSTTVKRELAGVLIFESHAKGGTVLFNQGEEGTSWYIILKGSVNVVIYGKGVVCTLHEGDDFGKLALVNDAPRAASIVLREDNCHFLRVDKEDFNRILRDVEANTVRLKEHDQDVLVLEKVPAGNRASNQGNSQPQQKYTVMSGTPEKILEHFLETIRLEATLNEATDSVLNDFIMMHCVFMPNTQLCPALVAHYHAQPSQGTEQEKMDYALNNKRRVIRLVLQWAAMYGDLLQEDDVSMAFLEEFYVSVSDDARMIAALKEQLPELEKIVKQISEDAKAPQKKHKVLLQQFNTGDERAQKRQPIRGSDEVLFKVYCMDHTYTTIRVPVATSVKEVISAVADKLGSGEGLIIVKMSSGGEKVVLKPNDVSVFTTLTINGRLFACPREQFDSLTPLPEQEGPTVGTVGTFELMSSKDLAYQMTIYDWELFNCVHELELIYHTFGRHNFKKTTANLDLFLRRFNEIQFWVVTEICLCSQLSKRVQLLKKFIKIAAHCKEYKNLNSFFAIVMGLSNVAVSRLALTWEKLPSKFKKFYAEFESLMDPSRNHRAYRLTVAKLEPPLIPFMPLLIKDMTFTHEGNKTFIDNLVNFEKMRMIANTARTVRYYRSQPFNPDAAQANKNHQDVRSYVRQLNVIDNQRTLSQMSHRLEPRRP
Rap guanine nucleotide exchange factor 3 (Homo sapiens), sequence (O95398 whole entry, looked up): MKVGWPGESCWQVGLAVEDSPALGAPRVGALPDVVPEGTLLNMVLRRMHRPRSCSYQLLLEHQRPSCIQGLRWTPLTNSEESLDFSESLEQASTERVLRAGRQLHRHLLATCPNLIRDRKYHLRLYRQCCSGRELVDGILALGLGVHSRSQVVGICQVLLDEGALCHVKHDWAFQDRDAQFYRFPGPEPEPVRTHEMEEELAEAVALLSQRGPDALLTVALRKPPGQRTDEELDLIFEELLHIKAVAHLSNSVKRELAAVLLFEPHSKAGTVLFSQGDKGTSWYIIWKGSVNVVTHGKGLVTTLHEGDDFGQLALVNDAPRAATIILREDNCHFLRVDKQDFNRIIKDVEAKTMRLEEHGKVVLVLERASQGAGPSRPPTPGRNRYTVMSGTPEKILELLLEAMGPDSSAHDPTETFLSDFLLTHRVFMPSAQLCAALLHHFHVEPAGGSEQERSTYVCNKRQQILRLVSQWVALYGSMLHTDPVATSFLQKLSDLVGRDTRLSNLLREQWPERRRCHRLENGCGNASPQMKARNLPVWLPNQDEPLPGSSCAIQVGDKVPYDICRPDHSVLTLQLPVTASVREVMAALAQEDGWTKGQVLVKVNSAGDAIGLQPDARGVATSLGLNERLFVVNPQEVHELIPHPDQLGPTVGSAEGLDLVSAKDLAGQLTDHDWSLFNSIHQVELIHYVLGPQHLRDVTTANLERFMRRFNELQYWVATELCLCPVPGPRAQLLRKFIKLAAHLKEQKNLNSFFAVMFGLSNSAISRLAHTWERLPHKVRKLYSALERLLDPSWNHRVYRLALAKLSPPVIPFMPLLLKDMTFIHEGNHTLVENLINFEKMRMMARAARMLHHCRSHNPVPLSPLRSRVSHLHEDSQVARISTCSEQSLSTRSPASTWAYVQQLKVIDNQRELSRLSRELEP

As for `CCc1ccc([C@@H]2CC=C(C(=O)O)[C@H](c3ccc(Br)cc3)N2S(=O)(=O)c2ccc(C)cc2)cc1`, the Potency in assay [1] was 17.8 µM (active). Besides, the Potency result in assay [2] is “inactive”. In addition, the activation in assay [3] is -5.28% [at 17.1 µM, percent relative to cAMP agonist control].

With `Cc1cnc2ccccc2c1/C=C/c1ccc(N(C)C)cc1`, the Potency entry in assay [1], in assay [2] and in assay [3] was “inactive” each time.

Regarding `C=CCn1c(N)c(S(=O)(=O)c2cccs2)c2nc3ccccc3nc21`, the Potency in assay [1] is 33.8 µM (active). Further, the Potency result in assay [2] and in assay [3] was “inactive” each time.

Take `CC(=O)C(C(c1ccccc1)c1c[nH]c2ccccc12)[N+](=O)[O-]` (stereo unspecified): the Potency entry in assay [1] and in assay [2] was “inactive” throughout.
